This note sets out measurements from PubChem BioAssay (NCATS).

Assay [1] concerns the target Lysosomal acid glucosylceramidase (Homo sapiens) (UniProt P04062). Briefly: Glucocerebrosidase-p2 (AID 348; in the data active means potency below about 10 µM; further: potency means the concentration at half of the fitted maximal effect). The following applies: purified GBA, blue fluorogenic substrate, 40 min. In outline:
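Normal human glucocerebrosidase (0.2 nM) with blue fluorogenic substrate (80 uM final) in citrate/phosphate pH 5.9 with 10mM sodium taurocholate, 0.01% tween-20; 40 min RT, NaOH/glycine stop; fluorescence Ex 365/Em 440; AC50 from a titration from 0.6 nM upwards.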

Assay [2] can be described thus: AP1 Signaling Pathway (AID 357).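 Further: ME-180 reporter cells stimulated with EGF at its EC50 level; on the % scale 0 is the no-effect control and ±100 the full control effect.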 The following applies: ME-180 AP-1-bla reporter, EGF-induced, beta-lactamase ratio, 5 h; at 7.69 µM (top of the series) unless noted. In outline: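 In this screen, ME-180 cells in Opti-MEM with 0.5% dialyzed FBS received EC50 EGF and compound titrations for 5 h. AP-1 reporter beta-lactamase was detected via CCF4 ratio, giving AC50 for positive and negative modulators.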

The target of assay [3] is Cytochrome P450 1A2 (Homo sapiens) (UniProt P05177). Description: p450-cyp1a2 (AID 410; calls by dose curve; further: potency means the concentration at half of the fitted maximal effect). The following applies: recombinant CYP1A2, luciferin-ME demethylation, luminescence; series mostly up to 57 µM. A digest of the protocol:
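20nM CYP1A2, 100uM Luciferin-ME (=Km), 100mM KPO4; cpd 10 min RT; +NADPH regen, 60 min RT; stop/detect 20 min; luminescence. Normalized to furafylline 57 uM = full inhibition.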

Assay [4] can be described thus: Stat Signaling Pathway (AID 446).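 Further: ME-180 cervical cancer cells given 40 pM IL-6 alongside compound; SIE-controlled beta-lactamase reporter measured as 460/530 nm FRET emission ratio; on the % scale 0 is the no-effect control and ±100 the full control effect.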 The following applies: ME-180 SIE beta-lactamase reporter, IL-6 stimulated, 5 h; at 7.69 µM (top of the series) unless noted. In outline:
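Emission at 460 and 530 nm (excitation 405 nm) reports SIE-controlled beta-lactamase in ME-180 cells. Cells received compound with 40 pM IL-6 for 5 hrs at 37 C; data scaled between 300 pM IL-6 and 125 nM JAK-inhibitor controls.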

The target of assay [5] is Glucocorticoid receptor (Homo sapiens) (UniProt P04150). Description: GR-GFP Redistribution (AID 450;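 active means compounds whose dose series gives a full or clear partial fitted curve of increased nuclear translocation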; further: potency means the concentration at half of the fitted maximal effect). The following applies: U2OS GR-GFP nuclear translocation, laser cytometry, 2 h.
For assay [6] the target is unchanged. Description: GR-EFC Redistribution (AID 451; calls by dose curve; further: potency means the concentration at half of the fitted maximal effect). As to conditions: CHO-K1 GR-EFC translocation, beta-gal luminescence, 2 h. In outline:
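CHO-K1 cells stably expressing nuclear-localized β-gal enzyme acceptor and GR fused C-terminally to the enzyme donor fragment; ligand-driven nuclear translocation restores β-gal by complementation. Compounds titrated up to 46 uM final, 2 h at 37 °C; luminescence read.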

Assay [7] has as its target Mitogen-activated protein kinase 10 (Mus musculus) (UniProt Q61831). Description: JNK3 AlphaScreen Assay (AID 530).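 Further: kinase came from lysate of stimulated human HepG2 cells; signal reports phosphorylation of biotinylated GST-cJun 1-79 at Ser73 with 10 µM ATP; on the % scale 0 is the no-effect control and ±100 the full control effect.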 The following applies: JNK3 lysate, c-Jun phosphorylation; series mostly up to 57.1 µM. In outline:
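Biotinylated GST-cJun(1-79) served as substrate for JNK3 in HepG2 lysates stimulated with IL-1beta and TNF-alpha. ATP was 10 uM final, pH 7.6. Ser73 phosphorylation was quantified by AlphaScreen (680 nm excitation).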

Assay [8] has as its target Cytochrome P450 3A4 (Homo sapiens) (UniProt P08684). Briefly: qHTS Assay for Inhibitors and Substrates of Cytochrome P450 3A4 (AID 884; active means well fitted curve in the direction sought with a large enough effect; an effect the other way counts as inactive or inconclusive; further: potency means the concentration at half of the fitted maximal effect; nearly all actives have a fitted effect of over 50% in size). The following applies: recombinant CYP3A4, Luciferin-PPXE luminescence; series mostly up to 57.1 µM. In outline: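 Luminescent readout of luciferin produced by CYP3A4 (20 nM) dealkylation of Luciferin-PPXE, 25 uM (its KM). NADPH-driven reaction ran 60 min at RT after 10 min compound preincubation; data scaled to 57 uM ketoconazole as 100% inhibition.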

Assay [9] shares this target. Briefly: qHTS Assay for Activators of Cytochrome P450 3A4 (AID 885; active means well fitted curve in the direction sought with a large enough effect; an effect the other way counts as inactive or inconclusive; further: nearly all actives have a fitted effect of over 65% in size). The following applies: recombinant CYP3A4, Luciferin-PPXE luminescence, 60 min; series mostly up to 57.1 µM. In outline: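 Activators are scored by enhanced luminescence from CYP3A4 conversion of luciferin-PPXE (25uM, equal to KM) to luciferin, after 60 min at RT with an NADPH-regenerating system.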

Assay [10] deals with Cytochrome P450 2C19 (Homo sapiens) (UniProt P33261). Description: qHTS Assay for Inhibitors and Substrates of Cytochrome P450 2C19 (AID 899; active means well fitted curve in the direction sought with a large enough effect; an effect the other way counts as inactive or inconclusive; further: potency means the concentration at half of the fitted maximal effect; nearly all actives have a fitted effect of over 60% in size). The following applies: recombinant CYP2C19, luciferin-H EGE luminescence; series mostly up to 57.1 µM. A digest of the protocol: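 NADPH-dependent conversion of Luciferin-H EGE (10uM, at KM) by 5nM enzyme in 50mM KPO4, 60 min at 37C following 10 min compound preincubation. Stopped with luciferin detection buffer; luminescence read after 20 min.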

A short description of assay [11]: Confirmation and Secondary Assay for Modulators of Hemoglobin Beta Chain Splicing at IVS2 654 locus (AID 910; active means well fitted curve in the direction sought with a large enough effect; an effect the other way counts as inactive or inconclusive; further: % of control where 0% means no effect). The following applies: HeLa EGFP-654 splicing reporter, GFP fluorescence, 48 h; series mostly up to 38.3 µM. In outline: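 HeLa cells stably carrying EGFP interrupted by mutant beta-globin IVS2-654 intron (CMV-driven) were treated with compound for 2 days at 37C; corrected splicing was scored as total peak GFP intensity per well (488 nm excitation, 500-520 nm emission).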

Assay [12] is described as follows: qHTS Assay for Identification of Small Molecule Agonists for Hypoxia Response Element Signaling Pathway (AID 914; active means well fitted activation curve with a large enough effect in the signal ratio, with a control signal flat, not every such curve was filed as active; the % refers to the signal ratio; further: % of control where 0% means no effect). As to conditions: ME-180 (cervical carcinoma) HRE-bla reporter, beta-lactamase ratio, CoCl2, 17 h; activation: stronger effect = higher value. A digest of the protocol:
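HRE-bla ME-180 cells, overnight plating in Opti-MEM with 0.5% dialyzed FBS; cpd titration + EC50 CoCl2, 17 h, 37 degrees Celsius; CCF4 2.5 h RT; 460/530 nm ratio; AC50.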

Assay [13] is described as follows: Confirmation and Secondary Assay for Modulators of Hemoglobin Beta Chain Splicing at IVS2 705 locus (AID 930; active means well fitted curve in the direction sought with a large enough effect; an effect the other way counts as inactive or inconclusive;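 further: HeLa cells stably expressing the EGFP-705 splicing reporter; GFP fluorescence per well restored by corrected splicing of the IVS2-705 intron in EGFP; % of control where 0% means no effect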). The following applies: HeLa EGFP-705 splicing reporter, GFP fluorescence, 48 h; series mostly up to 38.3 µM. A digest of the protocol: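 Read-out: total peak GFP fluorescence per well (488 nm excitation, 500-520 nm emission) by laser-scanning cytometry. Cells: HeLa EGFP-705 splicing reporter, 2 days compound exposure in Optimem/2% FCS.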

Assay [14] is described as follows: qHTS Assay for Lipid Storage Modulators (AID 1519; calls by dose curve; further: potency means the concentration at half of the fitted maximal effect). As to conditions: Drosophila S3 cells, BODIPY lipid droplet/cell ratio, laser cytometry, cells loaded with oleic acid; for activity change, negative = inhibition: at 57.5 µM (top of the series). A digest of the protocol:
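Cells seeded at 5,000 per well were treated with compounds over a concentration series and loaded with oleic acid (400 uM, as added). Lipid droplet fluorescence (488 nm excitation, 500-530 nm channel) was read by laser-scanning cytometry and normalized to 20 uM Triacsin C.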

Assay [15] deals with Ubiquitin carboxyl-terminal hydrolase 1 (Homo sapiens) (UniProt O94782). Briefly: Inhibitors of USP1/UAF1: Pilot qHTS (AID 504865; active means well fitted curve in the direction sought with a large enough effect; an effect the other way counts as inactive or inconclusive; further: nearly all actives have a fitted effect of over 35% in size; further: potency means the concentration at half of the fitted maximal effect). The following applies: purified USP1/UAF1, Ub-rhodamine cleavage fluorescence; series mostly up to 54.9 µM. A digest of the protocol: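 USP1/UAF1 complex (1nM) preincubated with compound 15 min at room temperature, then Ub-Rho substrate (150nM final) added. Fluorescence read kinetically at 480/540 nm, 6 reads every 60 seconds. Buffer: 50mM HEPES pH 7.8, 0.5mM EDTA, 0.1 mg/ml BSA, 1mM TCEP, 0.01% Tween-20.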

Assay [16] can be described thus: NFAT Signaling Pathway (AID 444).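 Further: carbachol stimulus at about its EC50 of 1 µM final; on the % scale 0 is the no-effect control and ±100 the full control effect.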 As to conditions: Jurkat NFAT-bla M1, carbachol, beta-lactamase ratio, 5 h; at 7.69 µM (top of the series) unless noted. A digest of the protocol: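 Jurkat cells carrying an NFAT-driven β-lactamase reporter and co-transfected muscarinic M1 receptor were treated with compound plus carbachol (1 uM final, an EC50 level) for 5 h at 37 °C. CCF4 loading followed for 1 h at RT; 460/530 nm ratio gave %activity.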

Assay [17] addresses 3',5'-cyclic-AMP phosphodiesterase 4B (Homo sapiens) (UniProt Q07343). Briefly: qHTS Assay for Inhibitors of PDE-IV (AID 607; active means well fitted activation curve with a large enough effect in the main read-out, with a control signal flat, not every such curve was filed as active; further: % of control where 0% means no effect). As to conditions: HEK293 ACTOne CNG channel cells, membrane potential fluorescence; series mostly up to 22.9 µM. In outline: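 The readout is membrane depolarisation from a cAMP-sensing CNG channel, detected with a potential dye at ex 535/em 590. Cells were HEK293-derived (endogenous PDE-IV) at 1000 cells/well, titrated up to 22.9 uM final.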

Assay [18] deals with Cytochrome P450 2D6 (Homo sapiens) (UniProt P10635). Briefly: qHTS Assay for Inhibitors and Substrates of Cytochrome P450 2D6 (AID 891; active means well fitted curve in the direction sought with a large enough effect; an effect the other way counts as inactive or inconclusive; further: potency means the concentration at half of the fitted maximal effect; nearly all actives have a fitted effect of over 60% in size). The following applies: recombinant CYP2D6, luciferin-ME EGE luminescence; series mostly up to 57.1 µM. A digest of the protocol:
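Luminescent read-out of luciferin formed by 5 nM human CYP2D6 demethylating 30 uM Luciferin-ME EGE (Km level) over 60 min at room temperature after NADPH regeneration addition. Data normalized to full inhibition by 1.43 uM quinidine.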

Where [19] appears, read: measured here: cell count channel max response.
Setting [20] is: measured here: lipid channel max response.

Inconclusive results are not listed. Calls of active or inactive are those of the source. Unless noted, the call rests on the fitted dose curve; in most records, active means well fitted curve in either direction with a large enough effect (not every such curve was filed as active); inconclusive means small, poorly fitted or top-dose-only effect, or another doubt; inactive means flat fitted curve, though single readings scatter.

Sequence of Lysosomal acid glucosylceramidase (Homo sapiens) (P04062 whole entry, looked up): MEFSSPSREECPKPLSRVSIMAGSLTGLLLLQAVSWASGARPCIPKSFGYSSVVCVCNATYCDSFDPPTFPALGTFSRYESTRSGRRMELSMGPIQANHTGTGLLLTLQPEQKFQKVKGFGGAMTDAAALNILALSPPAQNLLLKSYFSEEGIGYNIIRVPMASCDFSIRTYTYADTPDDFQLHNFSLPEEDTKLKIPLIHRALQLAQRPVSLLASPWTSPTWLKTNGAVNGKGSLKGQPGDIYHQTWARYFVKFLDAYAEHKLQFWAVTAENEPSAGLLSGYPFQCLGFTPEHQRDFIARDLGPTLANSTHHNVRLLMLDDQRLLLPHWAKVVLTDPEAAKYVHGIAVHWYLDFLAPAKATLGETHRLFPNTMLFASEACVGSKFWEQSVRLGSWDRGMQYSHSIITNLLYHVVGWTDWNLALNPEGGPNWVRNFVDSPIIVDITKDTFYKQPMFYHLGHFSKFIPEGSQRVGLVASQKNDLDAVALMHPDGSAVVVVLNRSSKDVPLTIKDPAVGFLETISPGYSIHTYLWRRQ
Sequence of 3',5'-cyclic-AMP phosphodiesterase 4B (Homo sapiens) (Q07343 whole entry, looked up): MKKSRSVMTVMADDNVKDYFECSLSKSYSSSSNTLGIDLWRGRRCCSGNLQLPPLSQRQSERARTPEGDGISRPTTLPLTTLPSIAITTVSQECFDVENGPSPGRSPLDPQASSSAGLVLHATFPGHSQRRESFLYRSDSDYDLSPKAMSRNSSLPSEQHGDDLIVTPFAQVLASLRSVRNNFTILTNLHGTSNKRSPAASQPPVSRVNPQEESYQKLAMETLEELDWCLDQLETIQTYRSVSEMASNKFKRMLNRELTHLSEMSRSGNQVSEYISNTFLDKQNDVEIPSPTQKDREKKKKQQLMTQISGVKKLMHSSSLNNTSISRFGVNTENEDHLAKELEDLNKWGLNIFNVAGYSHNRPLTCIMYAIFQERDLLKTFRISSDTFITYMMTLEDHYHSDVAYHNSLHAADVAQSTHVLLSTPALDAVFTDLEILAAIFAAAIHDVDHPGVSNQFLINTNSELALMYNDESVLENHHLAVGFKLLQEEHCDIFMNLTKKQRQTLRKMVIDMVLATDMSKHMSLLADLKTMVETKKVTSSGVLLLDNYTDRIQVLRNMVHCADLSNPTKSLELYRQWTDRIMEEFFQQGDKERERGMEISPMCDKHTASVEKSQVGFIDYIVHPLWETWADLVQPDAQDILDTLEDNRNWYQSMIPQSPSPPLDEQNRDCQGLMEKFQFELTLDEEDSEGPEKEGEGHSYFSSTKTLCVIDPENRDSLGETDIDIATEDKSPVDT
Sequence of Glucocorticoid receptor (Homo sapiens) (P04150 whole entry, looked up): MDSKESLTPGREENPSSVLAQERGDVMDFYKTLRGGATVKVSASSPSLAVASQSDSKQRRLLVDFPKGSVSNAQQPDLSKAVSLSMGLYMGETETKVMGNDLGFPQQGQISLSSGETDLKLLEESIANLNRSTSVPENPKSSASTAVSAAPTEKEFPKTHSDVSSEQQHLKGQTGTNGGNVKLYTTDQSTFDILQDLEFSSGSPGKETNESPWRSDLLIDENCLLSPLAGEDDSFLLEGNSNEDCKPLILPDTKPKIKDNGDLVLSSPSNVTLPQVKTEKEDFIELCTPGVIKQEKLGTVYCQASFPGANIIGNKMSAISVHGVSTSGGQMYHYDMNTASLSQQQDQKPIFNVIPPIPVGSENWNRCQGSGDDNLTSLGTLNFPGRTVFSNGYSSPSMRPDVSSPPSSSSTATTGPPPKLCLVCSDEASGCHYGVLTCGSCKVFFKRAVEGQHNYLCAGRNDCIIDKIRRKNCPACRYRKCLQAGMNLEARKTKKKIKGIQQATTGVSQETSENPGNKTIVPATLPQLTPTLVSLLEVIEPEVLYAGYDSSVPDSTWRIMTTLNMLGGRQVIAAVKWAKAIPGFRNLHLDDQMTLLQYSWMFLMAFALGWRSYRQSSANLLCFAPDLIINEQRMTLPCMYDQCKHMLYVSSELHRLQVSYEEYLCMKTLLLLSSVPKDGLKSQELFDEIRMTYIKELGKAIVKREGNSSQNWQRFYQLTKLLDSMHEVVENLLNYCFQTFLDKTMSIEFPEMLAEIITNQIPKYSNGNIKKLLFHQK
Sequence of Cytochrome P450 1A2 (Homo sapiens) (P05177 whole entry, looked up): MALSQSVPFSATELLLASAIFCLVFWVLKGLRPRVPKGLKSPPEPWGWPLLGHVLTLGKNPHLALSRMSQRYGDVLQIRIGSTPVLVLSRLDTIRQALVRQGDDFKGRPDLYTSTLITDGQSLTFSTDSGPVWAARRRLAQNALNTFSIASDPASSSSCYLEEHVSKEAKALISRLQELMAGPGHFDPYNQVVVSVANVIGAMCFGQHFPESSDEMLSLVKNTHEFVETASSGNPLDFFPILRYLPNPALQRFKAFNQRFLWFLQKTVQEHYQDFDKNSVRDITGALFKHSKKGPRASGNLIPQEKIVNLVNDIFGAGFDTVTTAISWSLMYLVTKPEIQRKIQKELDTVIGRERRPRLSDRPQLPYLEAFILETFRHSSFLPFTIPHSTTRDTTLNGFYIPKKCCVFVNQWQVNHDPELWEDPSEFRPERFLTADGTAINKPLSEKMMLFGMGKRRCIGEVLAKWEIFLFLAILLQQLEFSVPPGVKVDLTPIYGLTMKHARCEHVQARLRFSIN
Sequence of Cytochrome P450 3A4 (Homo sapiens) (P08684 whole entry, looked up): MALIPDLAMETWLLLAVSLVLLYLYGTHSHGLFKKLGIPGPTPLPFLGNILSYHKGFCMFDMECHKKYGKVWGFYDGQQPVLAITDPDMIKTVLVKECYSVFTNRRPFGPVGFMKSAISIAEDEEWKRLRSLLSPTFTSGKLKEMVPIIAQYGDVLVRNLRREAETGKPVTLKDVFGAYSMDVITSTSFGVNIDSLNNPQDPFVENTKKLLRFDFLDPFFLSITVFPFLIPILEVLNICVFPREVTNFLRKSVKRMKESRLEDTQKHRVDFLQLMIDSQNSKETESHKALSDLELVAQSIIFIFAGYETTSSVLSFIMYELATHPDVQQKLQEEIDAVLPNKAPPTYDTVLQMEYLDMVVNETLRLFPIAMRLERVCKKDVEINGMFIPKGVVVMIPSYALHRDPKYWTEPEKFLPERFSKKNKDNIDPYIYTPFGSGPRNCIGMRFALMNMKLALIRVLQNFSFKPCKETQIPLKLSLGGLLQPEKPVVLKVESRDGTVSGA
Sequence of Ubiquitin carboxyl-terminal hydrolase 1 (Homo sapiens) (O94782 whole entry, looked up): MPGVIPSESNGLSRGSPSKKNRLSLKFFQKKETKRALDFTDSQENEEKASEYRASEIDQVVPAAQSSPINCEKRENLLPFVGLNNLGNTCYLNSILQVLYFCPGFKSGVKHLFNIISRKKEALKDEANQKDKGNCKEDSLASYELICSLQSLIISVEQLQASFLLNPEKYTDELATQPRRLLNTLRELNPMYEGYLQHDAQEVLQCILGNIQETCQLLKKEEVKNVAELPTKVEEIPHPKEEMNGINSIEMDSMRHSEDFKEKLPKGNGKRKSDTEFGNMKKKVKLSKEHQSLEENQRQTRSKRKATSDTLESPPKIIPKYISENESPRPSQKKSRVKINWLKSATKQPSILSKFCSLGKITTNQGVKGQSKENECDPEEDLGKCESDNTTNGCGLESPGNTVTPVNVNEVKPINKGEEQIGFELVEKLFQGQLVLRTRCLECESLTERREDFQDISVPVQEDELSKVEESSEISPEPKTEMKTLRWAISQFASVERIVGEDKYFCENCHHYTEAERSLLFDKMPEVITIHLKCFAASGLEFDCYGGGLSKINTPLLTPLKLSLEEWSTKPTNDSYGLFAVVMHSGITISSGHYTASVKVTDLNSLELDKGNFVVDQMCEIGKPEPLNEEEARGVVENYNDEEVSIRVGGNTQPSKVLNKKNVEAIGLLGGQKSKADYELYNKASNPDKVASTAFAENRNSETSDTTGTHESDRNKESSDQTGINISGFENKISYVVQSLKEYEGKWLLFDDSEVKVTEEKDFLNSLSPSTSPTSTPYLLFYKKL
Sequence of Cytochrome P450 2C19 (Homo sapiens) (P33261 whole entry, looked up): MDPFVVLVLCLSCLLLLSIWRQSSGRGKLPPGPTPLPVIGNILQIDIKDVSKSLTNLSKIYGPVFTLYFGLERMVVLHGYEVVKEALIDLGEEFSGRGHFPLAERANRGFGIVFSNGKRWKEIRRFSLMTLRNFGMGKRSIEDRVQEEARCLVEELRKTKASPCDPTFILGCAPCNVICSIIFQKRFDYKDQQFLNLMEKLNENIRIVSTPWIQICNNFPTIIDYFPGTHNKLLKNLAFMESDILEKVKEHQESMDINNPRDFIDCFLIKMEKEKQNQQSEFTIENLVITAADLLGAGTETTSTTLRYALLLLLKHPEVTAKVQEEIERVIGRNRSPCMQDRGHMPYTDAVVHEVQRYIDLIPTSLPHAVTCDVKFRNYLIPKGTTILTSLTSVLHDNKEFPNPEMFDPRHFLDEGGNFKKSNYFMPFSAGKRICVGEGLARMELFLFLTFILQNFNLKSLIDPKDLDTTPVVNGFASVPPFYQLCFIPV
Sequence of Cytochrome P450 2D6 (Homo sapiens) (P10635 whole entry, looked up): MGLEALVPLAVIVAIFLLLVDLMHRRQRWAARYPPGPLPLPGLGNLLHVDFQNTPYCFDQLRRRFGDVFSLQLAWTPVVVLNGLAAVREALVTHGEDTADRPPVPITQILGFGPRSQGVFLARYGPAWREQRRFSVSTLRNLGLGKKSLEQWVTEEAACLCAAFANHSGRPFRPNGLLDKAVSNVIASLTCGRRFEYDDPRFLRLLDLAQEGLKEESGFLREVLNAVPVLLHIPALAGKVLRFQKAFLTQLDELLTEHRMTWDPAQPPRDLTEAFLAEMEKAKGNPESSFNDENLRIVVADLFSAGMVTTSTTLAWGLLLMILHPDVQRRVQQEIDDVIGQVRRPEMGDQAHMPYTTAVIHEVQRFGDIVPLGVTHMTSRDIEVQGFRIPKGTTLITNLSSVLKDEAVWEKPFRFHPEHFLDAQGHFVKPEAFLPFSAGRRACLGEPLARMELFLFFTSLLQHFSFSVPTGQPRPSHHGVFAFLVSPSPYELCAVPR

On to `c1ccc2c(Nc3ccncc3)nc(-c3ccc4c(c3)OCO4)nc2c1`, for which the Potency in assay [1] was 2.47 µM (active); in assay [3], 1.26 µM (active); in assay [5] it was > 46 µM (inactive); in [6], > 46 µM (inactive); in assay [8], 0.501 µM (active); in assay [10] it was 3.98 µM (active). The Potency in assay [15] is 39.8 µM (active). Further, the activity change, negative = inhibition is 4.72% (inactive) in [2] and -19.5% (inactive) in [14]. Moreover, the activity, negative = inhibition in assay [4] is -10.5% (inactive). Moreover, the Potency entry in assay [7], in [9] and in assay [11] was “inactive” in each case. Further, the activation in [12] was -1.29% (inactive). For the same compound, the compound was called inactive in assay [13]. Besides, the results for the max response in assay [14] (setting [19]) and in assay [14] (setting [20]) were 5.68% and -11.9%, respectively.
With `Cc1noc(C)c1-c1nccc(N2CCNCC2)n1`, the Potency in assay [1] is > 11.4 µM (inactive); in assay [5] it was > 46 µM (inactive); in assay [6] it was > 46 µM (inactive). Moreover, the figures for the activity change, negative = inhibition in assay [2], in assay [16] and in [14] were 14.5% (inactive), -5.44% (inactive) and 6.06% (inactive), respectively. For the same compound, the activity, negative = inhibition in assay [4] is -0.568% (inactive). The Potency entry in assay [7], in assay [17], in assay [11] and in assay [15] was “inactive” throughout. In assay [13], the call was inactive. Besides, the max response in [14] (setting [19]) was found to be 6.93%; in assay [14] (setting [20]), 14.7%.
As for `CS(=O)(=O)N1CCC[C@@]2(CCN(C(c3ccccc3)c3ccccc3)C2)C1`, the Potency in [1] is > 11.4 µM (inactive); in assay [3] it was 25.1 µM (active); in [18], 3.98 µM (active); in assay [14], 7.94 µM (active). Moreover, the figures for the activity change, negative = inhibition in assay [2] and in assay [16] were 5.41% (inactive) and -7.94% (inactive), respectively. The activity, negative = inhibition in [4] is 1.66% (inactive). Moreover, the Potency result in assay [7] and in [17] was “inactive” throughout. Besides, the max response is -26.7% in assay [14] (setting [19]) and -82.6% in assay [14] (setting [20]).
In the case of `CC(C)CN1CC[C@@]2(CCCN(C(=O)c3cc(C(F)(F)F)cc(C(F)(F)F)c3)C2)C1`, the Potency in assay [1] is > 11.4 µM (inactive); in assay [3] it was 25.1 µM (active); in assay [6], > 46 µM (inactive). The activity change, negative = inhibition in [2] is -5.91% (inactive); in assay [14], 1.55% (inactive). Moreover, the activity, negative = inhibition in assay [4] was 11.2% (inactive). For the same compound, the Potency result in [7], in assay [17] and in assay [9] was “inactive” each time. Besides, the results for the max response in assay [14] (setting [19]) and in assay [14] (setting [20]) were 13.4% and 17.5%, respectively.
